# Test results as given in the supplement of paper PMC10981050.
# Several values for one entry are separate records, joined by “and”; a condition that tells them apart may be missing. Identical values can stand only once. Counter-ions that a name gives are not always drawn.
# How the values were obtained:
# Assay in all cases: cell viability relative to vehicle control; higher = less cytotoxic
# Details in all cases: 10 µM
# K562 = system: K562
# Method in brief: (§1)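 After removal of identity-inconsistent compounds, the Selleck bioactive, kinase and epigenetic probe libraries were screened on CRISPR-edited mutant clones and isogenic wild-type clones of four leukaemia lines. Plates were 384-well, each well holding 2000 cells in 50 µL medium and receiving a single 10 µM acoustically dispensed dose. CellTiter-Glo luminescence was read 48 h later, after the supernatant was taken off. Genedata Screener was used to express viability as percent of the on-plate vehicle control.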
# MARIMO = system: MARIMO
# Method in brief: as §1
# MOLM14 = system: MOLM14
# Method in brief: as §1
# OCI-AML2 = system: OCI-AML2
# Method in brief: as §1
Compound,cell viability (K562; SRSF2 genotype: SRSF2 P95H/wt),cell viability (K562; SRSF2 genotype: SRSF2 wt/wt),cell viability (MARIMO; SRSF2 genotype: SRSF2 P95H/wt),cell viability (MARIMO; SRSF2 genotype: SRSF2 wt/wt),cell viability (MOLM14; SRSF2 genotype: SRSF2 P95H/wt),cell viability (MOLM14; SRSF2 genotype: SRSF2 wt/wt),cell viability (OCI-AML2; SRSF2 genotype: P95H/wt),cell viability (OCI-AML2; SRSF2 genotype: wt/wt)
c1cncc(CN2CCC(n3ncc4c(N5CCOCC5)nc(-c5ccc6[nH]ccc6c5)nc43)CC2)c1,41.8% and 44.3%,51%,3.19%,6.42%,35%,25%,26.2%,29.1%
C[C@@]1(C(=O)Nc2ccc(F)nc2)CCCN1c1nc(Nc2cc(C3CC3)n[nH]2)c2cccn2n1,61.4% and 72.2%,63.7%,38.7%,33.2%,7.43%,9.62%,7.63%,19.3%
O=C(O)P(=O)(O)O [Foscarnet Sodium],106% and 108%,107%,101%,108%,101%,109%,112%,95.6%
O=C(c1ccccc1)c1ccc2n1CCC2C(=O)O (stereo not given) [Ketorolac],102% and 98.1%,99.6%,100%,102%,98.2%,102%,103%,108%
NC(C=O)C(O)C(O)C(O)CO (stereo not given) [Glucosamine sulfate],99.5% and 102%,100%,101%,105%,104%,108%,104%,104%
CC(=O)O[C@@]12CO[C@@H]1C[C@H](O)[C@@]1(C)C(=O)[C@H](O)C3=C(C)[C@@H](OC(=O)[C@H](O)[C@@H](NC(=O)OC(C)(C)C)c4ccccc4)C[C@@](O)([C@@H](OC(=O)c4ccccc4)[C@H]21)C3(C)C [Docetaxel (Taxotere)],25.3% and 36.8%,34.7%,6.89%,5.5%,7.8%,4.57%,7.58%,13.3%
CC(C)=CCCC(C)(O)C1CCC2(C)C1C(O)CC1C3(C)CCC(O)C(C)(C)C3C(OC3OC(CO)C(O)C(O)C3OC3OC(C)C(O)C(O)C3O)CC12C [(20S)Ginsenoside Rg2],102% and 108%,98.7%,108%,108%,104%,104%,101%,115%
CC(C)Cn1cnc2c(N)nc3ccccc3c21 [Imiquimod],80.9% and 85.2%,77.2%,78.5%,92.4%,78.1%,84.8%,85.9%,85.4%
Cc1ccc(C(=O)c2cc(O)c(O)c([N+](=O)[O-])c2)cc1 [Tolcapone],107% and 113%,112%,109%,111%,106%,109%,113%,97.3%
"O=C1CCc2ccc(O)cc2N1 [7-Hydroxy-3,4-dihydrocarbostyril]",110% and 104%,102%,105%,112%,107%,103%,101%,107%
COc1cc2c3cc1Oc1c(OC)c(OC)cc4c1[C@@H](Cc1ccc(O)c(c1)Oc1ccc(cc1)C[C@@H]3N(C)CC2)N(C)CC4 [Berbamine],62.8% and 49.4%,57.5%,72.7%,67.2%,72.8%,67.6%,39.3%,54.9%
"CC(C)(C)C#Cc1cc(N(C(=O)[C@H]2CC[C@H](C)CC2)[C@H]2CC[C@H](O)CC2)c(C(=O)O)s1 [Lomibuvir (VX-222, VCH-222)]",108% and 102%,107%,113%,115%,109%,106%,124%,120%
CCCCCCCCC(=O)O [Nonanoic acid],98.3% and 102%,102%,108%,106%,98.4%,102%,107%,97%
C=C1CCC[C@]2(C)C=C3OC(=O)C(C)=C3C[C@@H]12 [Atractylenolide I],102% and 110%,106%,97.2%,102%,103%,103%,116%,91.6%
CN(C)CCc1c[nH]c2ccc(C[C@H]3COC(=O)N3)cc12 [Zolmitriptan (Zomig)],96.7% and 103%,104%,107%,102%,99.4%,104%,108%,101%
C[C@H]1Oc2cc(cnc2N)-c2c(nn(C)c2C#N)CN(C)C(=O)c2ccc(F)cc21,102% and 95.5%,99.1%,91.1%,91%,119%,106%,94.9%,104%
CCCCCCCCCCCCCC(=S)NCCCC[C@H](NC(=O)OCc1ccccc1)C(=O)Nc1ccccc1 [Thiomyristoyl],82.1% and 77.7%,81.9%,81.4%,97.3%,82%,83.8%,90.2%,86.3%
[F][Ti]([F])([F])[F] [Titanium tetrafluoride],102% and 89.4%,98.7%,99.2%,105%,97.3%,102%,98.9%,99%
COCC1=C(C(=O)OC(C)OC(=O)OC(C)C)N2C(=O)[C@@H](NC(=O)/C(=N\OC)c3csc(N)n3)[C@H]2SC1 (stereo not given in full) [Cefpodoxime proxetil],103% and 105%,92.6%,91.9%,100%,90.4%,95.7%,90.3%,94.9%
C#Cc1cccc(Nc2ncnc3cc4c(cc23)OCCOCCOCCO4)c1 [Icotinib],96.1% and 94%,94.2%,92.4%,98.3%,92.3%,98.4%,94.9%,94.5%

Compound,cell viability (K562; SRSF2 genotype: SRSF2 P95H/wt),cell viability (K562; SRSF2 genotype: SRSF2 wt/wt),cell viability (MARIMO; SRSF2 genotype: SRSF2 P95H/wt),cell viability (MARIMO; SRSF2 genotype: SRSF2 wt/wt),cell viability (MOLM14; SRSF2 genotype: SRSF2 P95H/wt),cell viability (MOLM14; SRSF2 genotype: SRSF2 wt/wt),cell viability (OCI-AML2; SRSF2 genotype: P95H/wt),cell viability (OCI-AML2; SRSF2 genotype: wt/wt)
CC(C)c1c2cc(-c3ccnc(NC4CCC(NC5CCOCC5)CC4)n3)ccc2nn1C (stereo not given),10% and 24.4%,8.4%,13.4%,6.58%,0.76%,0.31%,2.85%,13.2%
Clc1ccc(C(Cn2ccnc2)OCc2ccc(Sc3ccccc3)cc2)c(Cl)c1 (stereo not given) [Fenticonazole nitrate],76.5% and 67.7%,63.8%,62.4%,78%,70.6%,73%,63.3%,69.1%
COc1ccc(C2CC(=O)c3c(O)cc(OC4OC(COC5OC(C)C(O)C(O)C5O)C(O)C(O)C4O)cc3O2)cc1 (stereo not given) [Didymin],107% and 103%,112%,108%,105%,106%,111%,104%,103%
C[S+](CC[C@H](N)C(=O)[O-])C[C@H]1O[C@@H](n2cnc3c(N)ncnc32)[C@H](O)[C@@H]1O (stereo not given in full) [Ademetionine disulfate tosylate],105% and 97.3%,103%,102%,110%,112%,115%,117%,110%
C[C@H]1CNCCCN1S(=O)(=O)c1cccc2cncc(F)c12 [Ripasudil (K-115)],104% and 103%,108%,101%,106%,74.7%,101%,76.7%,82.9%
S=C=Nc1cccc(NC(=S)NCCCCNC(=S)Nc2cccc(N=C=S)c2)c1,98.3% and 104%,98.8%,106%,105%,102%,106%,109%,106%
Cc1[nH]c(/C=C2\C(=O)Nc3ccc(S(=O)(=O)N(C)c4cccc(Cl)c4)cc32)c(C)c1C(=O)N1CCN(C)CC1,62.4% and 64.8%,80.7%,50.9%,53.2%,0.26%,64.6%,0.09%,0.12%
Oc1ccc2c(c1)OC[C@H]1c3cc4c(cc3O[C@@H]21)OCO4 [Maackiain],82.8% and 87.4%,79.4%,80%,83.8%,90.7%,85.4%,82.3%,84.6%
COC(c1ccccc1)(c1ccccc1)[C@H](Oc1nc(C)cc(C)n1)C(=O)O [Ambrisentan],103% and 96.5%,98.8%,95.2%,109%,102%,103%,102%,105%
C[C@H]1[C@H](OC(=O)CCC(=O)O)O[C@@H]2O[C@@]3(C)CC[C@H]4[C@H](C)CC[C@@H]1[C@@]24OO3 [Artesunate],43.3% and 38.6%,41.2%,42.7%,37.8%,34.5%,28.3%,2.96%,17.9%
O=C(Nc1ccc(Cl)cc1)C1CCCN(C(=O)c2cccc(-c3ccco3)c2)C1 (stereo not given),67.5% and 80.2%,71.6%,52.6%,39.4%,64.4%,77.1%,29%,43%
COc1cccc2c1C(=O)c1c(O)c3c(c(O)c1C2=O)CC(O)(C(=O)CO)CC3OC1CC(N)C(O)C(C)O1 (stereo not given) [Doxorubicin (Adriamycin) HCl],4.96% and 11.8%,6.38%,5.57%,2.71%,1%,0.45%,2.05%,12.5%
CC[C@@H](C)Nc1cc(C(=O)N[C@H]2C[C@H]3CC[C@@H](C2)N3c2ccc(C(=O)C3CC3)cn2)c(C)cc1C(N)=O,19.1% and 26.9%,23%,32.8%,28.5%,2%,2.43%,14.2%,21%
COc1cc2c(cc1OC)CN(C(=O)/C=C/c1c(-c3ccccc3)n(C)c3ncccc13)CC2,63.9% and 81.1%,71.3%,69.1%,70.5%,47.7%,44.2%,51.6%,49%
COC(=O)c1ccco1 [Methyl furan-2-carboxylate],108% and 99.5%,113%,101%,99.5%,107%,110%,111%,115%
COC(=O)N[C@H](C(=O)N1CCC[C@H]1c1ncc(-c2ccc(-c3ccc(-c4cnc([C@@H]5CCCN5C(=O)[C@@H](NC(=O)OC)C(C)C)[nH]4)cc3)cc2)[nH]1)C(C)C,93.2% and 92%,89.7%,72.4%,83.9%,78.2%,88.5%,84.6%,84.3%
COC(=O)C=Cc1ccc(O)cc1 [Methyl 4-hydroxycinnamate],95% and 87.9%,82.3%,83.5%,97.5%,85.6%,95.2%,105%,105%
CC(C)(C)c1cc(C(C)(C)C)c(NC(=O)c2c[nH]c3ccccc3c2=O)cc1O [Ivacaftor (VX-770)],79.4% and 75.5%,76.1%,101%,111%,85.7%,87.5%,91.7%,86%
CC1(C)[C@@H](O[C@H]2O[C@H](C(=O)O)[C@@H](O)[C@H](O)[C@H]2O[C@@H]2O[C@H](C(=O)O)[C@@H](O)[C@H](O)[C@H]2O)CC[C@]2(C)[C@H]3C(=O)C=C4[C@@H]5C[C@@](C)(C(=O)O)CC[C@]5(C)CC[C@@]4(C)[C@]3(C)CC[C@@H]12 [Dipotassium glycyrrhizinate],105% and 104%,102%,103%,112%,103%,103%,101%,105%
CC(C)(Oc1ccc(C2CC2(Cl)Cl)cc1)C(=O)O (stereo not given) [Ciprofibrate],101% and 96.8%,97.7%,89.6%,106%,98%,99.4%,94.3%,110%
